Here are results for 40 compounds from PubChem BioAssay (Tox21).

Calls of active or inactive are those of the source. A call without a number means that no potency is given here. Calls come from the whole dose curve; as a rule, active = well fitted curve in the direction sought with a large enough effect in the repeat runs; inconclusive = weak or mixed curves; inactive = flat fitted curve, though single readings scatter.
Potency is the fitted concentration of half-maximal effect; tags give direction and shape of the fitted curve or compound fluorescence and quenching.

The assay can be described thus: qHTS assay to test for compound auto fluorescence at 460 nm (blue) in HepG2 cell free culture (AID 720685). The following applies: Cell-free culture medium, blue autofluorescence 405/460 nm; series mostly up to 91.3 µM. From the text: U.S. Tox21 Program National Center for Advancing Translational Sciences [NCATS] NIH Chemical Genomics Center [NCGC] U.S. Environmental Protection Agency [EPA] National Institutes of Environmental Health Sciences [NIEHS] National Toxicology Program [NTP] U.S. Food and Drug Administration [FDA] Tox21 Assay Overview: Compound auto fluorescence often interferes with screening of the compound library against various biological targets and signaling pathways. Some of these compounds may have fluorophoric properties. Such properties may interfere with the assay outputs resulting in false positives and/or negatives. To decrease such complications and ensure the compound activities are relevant in terms of biological response, the Tox21 10K compound library was screened for auto fluorescence. From the fluorophores used as reporter signals in our screening assays, the auto fluorescence equivalencies of compounds against three fluorophores have been evaluated: Triamterene, Fluorescein and Rose Bengal sodium for blue, green and red fluorescence, respectively. The fluorescence intensities were measured using Excitation/Emission wavelengths at 405/460nm, 485/535nm and 540/590nm for blue, green and red labels, respectively. This assay includes the blue fluorescence data.
Tox21 Assay Protocol Summary: 5 uL of culture medium (MEM containing 10% FBS) per well was dispensed into black wall/clear bottom 1536-well plates using a Multidrop Combi Dispenser (ThermoFisher Scientific, Waltham, MA). After 23 nL compound or DMSO vehicle was transferred into assay plate by a pintool work station (Kalypsys, San Diego, CA), fluorescence intensities in the assay plates were measured by an Envision (PerkinElmer, Shelton, CT) plate reader using three labels for measuring blue, green and red fluorescence at […] 460, 535 and 590nm respectively.
For `NC(=NCCCCCCN=C(N)/N=C(\N)Nc1ccc(Cl)cc1)/N=C(\N)Nc1ccc(Cl)cc1`, the Potency result is “inactive”.

As for `Cc1ccc(-n2nc(C(C)(C)C)cc2NC(=O)Nc2ccc(OCCN3CCOCC3)c3ccccc23)cc1`, the Potency entry is “inactive”.

`CSc1ccc(/C=C2/C(C)=C(CC(=O)O)c3cc(F)ccc32)cc1`: the Potency result was “inactive”.

Turning to `C[n+]1ccn(Cc2ccccc2)c1`, the Potency entry is “inactive”.

On to `CC[C@@]1(O)C(=O)OCc2c1cc1n(c2=O)Cc2cc3c(CN(C)C)c(O)ccc3nc2-1`, for which the Potency was 14.1 µM [fluorescent] (active).

`Fc1ccc(C(c2ccc(F)cc2)N2CCN(C/C=C/c3ccccc3)CC2)cc1`: the Potency result is “inactive”.

`O=C(OC[C@H]1O[C@@H](OC(=O)c2cc(O)c(O)c(OC(=O)c3cc(O)c(O)c(O)c3)c2)[C@H](OC(=O)c2cc(O)c(O)c(OC(=O)c3cc(O)c(O)c(O)c3)c2)[C@@H](OC(=O)c2cc(O)c(O)c(OC(=O)c3cc(O)c(O)c(O)c3)c2)[C@@H]1OC(=O)c1cc(O)c(O)c(OC(=O)c2cc(O)c(O)c(O)c2)c1)c1cc(O)c(O)c(OC(=O)c2cc(O)c(O)c(O)c2)c1`: the Potency entry was “inactive”.

Regarding `O=C(Nc1cccc(C(F)(F)F)c1)c1cc(Br)cc(Br)c1O`, the Potency entry was “inactive”.

For the compound `CC/C(=C(\c1ccc(O)cc1)c1ccc(OCCN(C)C)cc1)c1ccccc1`, the Potency result was “inactive”.

For `CN1CCN(CCC(=O)N2c3ccccc3Sc3ccc(C(F)(F)F)cc32)CC1`, the Potency entry was “inactive”.

As to `CC(C)OC(=O)c1cc2c(OCC(O)CNC(C)(C)C)cccc2[nH]1` (stereo not given), the Potency result was “inactive”.

With `CCN(CCC#N)c1ccc(N=Nc2c(Cl)cc([N+](=O)[O-])cc2Cl)cc1`, the Potency result is “inactive”.

As for `CS(=O)(=O)CCNCc1ccc(-c2ccc3ncnc(Nc4ccc(OCc5cccc(F)c5)c(Cl)c4)c3c2)o1`, the Potency entry is “inactive”.

In the case of `CC(C)(C)CC(C)(C)c1ccc(OCCOCC[N+](C)(C)Cc2ccccc2)cc1`, the Potency entry is “inactive”.

For the compound `O=c1cc(-c2ccc(O)cc2)oc2cc(O)cc(O)c12`, the Potency result is “inactive”.

`CC(C)(C)c1ccc(C(=O)O)cc1`: the Potency result is “inactive”.

Consider `CCCCC(CC)COP(=O)(O)OCC(CC)CCCC` (stereo not given), for which the Potency entry was “inactive”.

In the case of `COc1cc(/C=C/C(=O)O[C@H]2CC[C@]34C[C@]35CC[C@]3(C)[C@@H]([C@H](C)CCC=C(C)C)CC[C@@]3(C)[C@@H]5CC[C@H]4C2(C)C)ccc1O`, the Potency entry was “inactive”.

For `CC(=O)N1CCN(c2ccc(OC[C@H]3CO[C@](Cn4ccnc4)(c4ccc(Cl)cc4Cl)O3)cc2)CC1`, the Potency result is “inactive”.

Regarding `C[C@H](CCC(=O)O)[C@H]1CC[C@H]2[C@@H]3CC[C@@H]4C[C@H](O)CC[C@]4(C)[C@H]3CC[C@]12C`, the Potency entry was “inactive”.

In the case of `CCCCCCCCS(=O)C(C)Cc1ccc2c(c1)OCO2` (stereo not given), the Potency entry is “inactive”.

In the case of `Oc1c(Cl)cc(Cl)c2cccnc12`, the Potency result is “inactive”.

Regarding `Cc1[nH]nc2c1N=C(c1ccccc1Cl)c1cc([N+](=O)[O-])ccc1N2`, the Potency entry was “inactive”.

With `O=C1C=CC(=O)N1`, the Potency entry was “inactive”.

In the case of `COc1cccc(N)c1`, the Potency entry is “inactive”.

Take `N/C(=N\N=C\c1ccc(Cl)cc1)N/N=C/c1ccc(Cl)cc1`: the Potency entry was “inactive”.

Turning to `CC[C@H](c1ccc(O)cc1)[C@@H](CC)c1ccc(O)cc1`, the Potency entry is “inactive”.

`CC1=C(C(=O)OC(C)C)C(c2cccc([N+](=O)[O-])c2)C(C(=O)OC2CN(C(c3ccccc3)c3ccccc3)C2)=C(N)N1` (stereo not given): the Potency result was “inactive”.

In the case of `CCCCCCC[N+](CC)(CC)CCCCc1ccc(Cl)cc1`, the fluorescence, % of fluorescent control is -0.0851% [at 18.6 µM] (inactive).

With `Cc1c(C)c2c(c(C)c1OC(=O)CCC(=O)O)CC[C@@](C)(CCC[C@H](C)CCC[C@H](C)CCCC(C)C)O2`, the Potency result was “inactive”.

On to `CCCCCCCCCCCCCC[P+](CCCC)(CCCC)CCCC` (tested in a mixture with another compound), for which the Potency entry was “inactive”.

Turning to `Nc1c(Cl)cc(Cl)cc1Cl`, the Potency entry is “inactive”.

On to `C=C(C)C(=O)OCC[N+](C)(C)C`, for which the Potency result is “inactive”.

Take `CC(C)c1ccc2c(c1)CC[C@H]1[C@](C)(CN)CCC[C@]21C`: the Potency result was “inactive”.

On to `CCCCCCCC/C=C\CCCCCCCCOCCO`, for which the Potency entry was “inactive”.

Regarding `Cc1cc(O)c(C(C)(C)C)cc1C(C)(C)C`, the Potency entry is “inactive”.

`Cc1cccc(S(=O)(=O)O)c1C`: the Potency entry is “inactive”.

In the case of `O=C1Cc2cc(CCN3CCN(c4nsc5ccccc45)CC3)c(Cl)cc2N1`, the Potency result was “inactive”.

Take `Cc1cc(O)c(Cl)c(C)c1Cl`: the Potency entry is “inactive”.

On to `NNc1nc(-c2ccc([N+](=O)[O-])cc2)cs1`, for which the Potency result is “inactive”.
